Assay [1] deals with Lysosomal acid glucosylceramidase (Homo sapiens) (UniProt P04062). Nature of the assay: Glucocerebrosidase-p2 (AID 348; in the data active = potency below about 10 µM; also: potency is read from the fitted curve at half-maximal effect). The settings on record: purified GBA, blue fluorogenic substrate, 40 min. The method, boiled down: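 Normal human glucocerebrosidase (0.2 nM) with blue fluorogenic substrate (80 uM final) in citrate/phosphate pH 5.9 with 10mM sodium taurocholate, 0.01% tween-20; 40 min RT, NaOH/glycine stop; fluorescence Ex 365/Em 440; AC50 from a titration from 0.6 nM upwards.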
Chain of Lysosomal acid glucosylceramidase (Homo sapiens) (P04062 whole entry, looked up): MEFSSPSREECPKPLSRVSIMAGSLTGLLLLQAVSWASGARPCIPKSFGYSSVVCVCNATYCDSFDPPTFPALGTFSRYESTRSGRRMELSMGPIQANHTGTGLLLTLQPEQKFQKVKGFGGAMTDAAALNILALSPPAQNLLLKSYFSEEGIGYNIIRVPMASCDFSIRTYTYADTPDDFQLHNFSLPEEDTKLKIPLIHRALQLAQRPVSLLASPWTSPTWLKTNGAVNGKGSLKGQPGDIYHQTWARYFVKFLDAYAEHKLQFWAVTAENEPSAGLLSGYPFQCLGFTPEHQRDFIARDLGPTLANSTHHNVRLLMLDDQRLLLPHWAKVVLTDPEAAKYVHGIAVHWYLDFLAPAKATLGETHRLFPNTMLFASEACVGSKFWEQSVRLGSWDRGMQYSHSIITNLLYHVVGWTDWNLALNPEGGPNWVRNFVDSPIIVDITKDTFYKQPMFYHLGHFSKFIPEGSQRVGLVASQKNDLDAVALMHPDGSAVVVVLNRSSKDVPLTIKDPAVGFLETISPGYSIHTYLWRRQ

Assay [2] can be described thus: AP1 Signaling Pathway (AID 357; active = well fitted curve in either direction with a large enough effect, not every such curve was filed as active;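 also: ME-180 reporter cells stimulated with EGF at its EC50 level; % is scaled to controls: 0 for no effect and ±100 for the full control effect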). The settings on record: ME-180 AP-1-bla reporter, EGF-induced, beta-lactamase ratio, 5 h; at 7.69 µM (top of the series) unless noted. The method, boiled down: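 Titration-series screen for positive or negative modulators of EC50 EGF-induced signaling in ME-180 cells carrying an AP-1-driven beta-lactamase reporter. After 5 hours at 37 degrees Celsius, CCF4 460nm/530nm emission ratio gave %Activity; AC50 values derived.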

Assay [3] concerns the target Cytochrome P450 1A2 (Homo sapiens) (UniProt P05177). Briefly: p450-cyp1a2 (AID 410; calls by dose curve; also: potency is read from the fitted curve at half-maximal effect). The settings on record: recombinant CYP1A2, luciferin-ME demethylation, luminescence; series mostly up to 57 µM. The method, boiled down:
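20nM CYP1A2, 100uM Luciferin-ME (=Km), 100mM KPO4; cpd 10 min RT; +NADPH regen, 60 min RT; stop/detect 20 min; luminescence. Normalized to furafylline 57 uM = full inhibition.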

A short description of assay [4]: NFAT Signaling Pathway (AID 444; active = well fitted curve in either direction with a large enough effect, not every such curve was filed as active;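 also: carbachol stimulus at about its EC50 of 1 µM final; % is scaled to controls: 0 for no effect and ±100 for the full control effect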). Conditions: Jurkat NFAT-bla M1, carbachol, beta-lactamase ratio, 5 h; at 7.69 µM (top of the series) unless noted. The method, boiled down: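 Jurkat cells with NFAT-driven β-lactamase reporter and co-expressed M1 receptor, stimulated with carbachol (final 1 uM, ~EC50), compound titration, 5 h at 37 °C. CCF4 loaded 1 h at RT; 460/530 nm ratio gave %activity and AC50.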

The nature of assay [5]: Stat Signaling Pathway (AID 446; active = well fitted curve in either direction with a large enough effect, not every such curve was filed as active;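 also: ME-180 cervical cancer cells given 40 pM IL-6 alongside compound; SIE-controlled beta-lactamase reporter measured as 460/530 nm FRET emission ratio; % is scaled to controls: 0 for no effect and ±100 for the full control effect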). Conditions: ME-180 (cervical carcinoma) SIE beta-lactamase reporter, IL-6 stimulated, 5 h; at 7.69 µM (top of the series) unless noted. The method, boiled down:
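Overnight-plated ME-180 cells bearing a STAT Inducible Element beta-lactamase reporter; 5 h co-exposure to compound and 40 pM IL-6; values normalized to 300 pM IL-6 and 125 nM JAK inhibitor controls.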

Assay [6] deals with Glucocorticoid receptor (Homo sapiens) (UniProt P04150). Briefly: GR-GFP Redistribution (AID 450;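 active = compounds whose dose series gives a full or clear partial fitted curve of increased nuclear translocation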; also: potency is read from the fitted curve at half-maximal effect). The settings on record: U2OS GR-GFP nuclear translocation, laser cytometry, 2 h.
Chain of Glucocorticoid receptor (Homo sapiens) (P04150 whole entry, looked up): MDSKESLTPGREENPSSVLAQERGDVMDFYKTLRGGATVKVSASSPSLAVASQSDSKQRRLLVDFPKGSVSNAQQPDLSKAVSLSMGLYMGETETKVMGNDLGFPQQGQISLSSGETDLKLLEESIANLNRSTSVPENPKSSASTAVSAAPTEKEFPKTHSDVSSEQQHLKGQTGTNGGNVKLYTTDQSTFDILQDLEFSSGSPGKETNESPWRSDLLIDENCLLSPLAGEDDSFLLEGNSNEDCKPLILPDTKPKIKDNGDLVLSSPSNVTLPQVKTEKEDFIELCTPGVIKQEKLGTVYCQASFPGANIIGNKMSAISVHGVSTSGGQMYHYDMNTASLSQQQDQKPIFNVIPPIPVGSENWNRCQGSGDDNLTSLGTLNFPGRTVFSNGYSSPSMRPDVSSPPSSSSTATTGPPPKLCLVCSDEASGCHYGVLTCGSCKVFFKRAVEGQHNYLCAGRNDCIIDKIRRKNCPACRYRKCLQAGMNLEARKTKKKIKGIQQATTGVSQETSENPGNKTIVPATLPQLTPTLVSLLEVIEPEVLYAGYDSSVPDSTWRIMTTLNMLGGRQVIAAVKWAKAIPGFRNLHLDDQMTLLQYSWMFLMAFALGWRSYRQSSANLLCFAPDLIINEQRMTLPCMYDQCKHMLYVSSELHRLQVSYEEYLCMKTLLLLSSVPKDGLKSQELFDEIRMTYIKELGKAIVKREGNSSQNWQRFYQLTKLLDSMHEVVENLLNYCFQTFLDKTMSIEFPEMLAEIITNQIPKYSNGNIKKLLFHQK
The target is the same in assay [7]. Briefly: GR-EFC Redistribution (AID 451; calls by dose curve; also: potency is read from the fitted curve at half-maximal effect). The settings on record: CHO-K1 GR-EFC translocation, beta-gal luminescence, 2 h. The method, boiled down:
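CHO-K1 cells expressing nuclear EA and GR-ED fragments of b-gal; compounds titrated up to 46 uM final, 2 h at 37 C. GR nuclear translocation read as complemented b-gal luminescence after 1 h RT detection.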

In assay [8] the target is Mitogen-activated protein kinase 10 (Mus musculus) (UniProt Q61831). Briefly: JNK3 AlphaScreen Assay (AID 530; active = well fitted curve in either direction with a large enough effect, not every such curve was filed as active;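 also: kinase came from lysate of stimulated human HepG2 cells; signal reports phosphorylation of biotinylated GST-cJun 1-79 at Ser73 with 10 µM ATP; % is scaled to controls: 0 for no effect and ±100 for the full control effect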). The settings on record: JNK3 lysate, c-Jun phosphorylation; series mostly up to 57.1 µM. The method, boiled down:
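HepG2 lysate (IL-1b/TNFa pre-activated) + biotin-GST-cJun 1-79 + anti-pSer73 cJun; cpd titration, 15 min RT; ATP 10 uM start; Tris pH 7.6, MgCl2, DTT, vanadate; beads in EDTA buffer; AlphaScreen.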
For orientation: In Alpha technology, singlet oxygen from a donor bead excites a nearby acceptor bead.

Assay [9] deals with Cytochrome P450 3A4 (Homo sapiens) (UniProt P08684). Nature of the assay: qHTS Assay for Inhibitors and Substrates of Cytochrome P450 3A4 (AID 884). Also: potency is read from the fitted curve at half-maximal effect; nearly all actives have a fitted effect of over 50% in size. The settings on record: recombinant CYP3A4, Luciferin-PPXE luminescence; series mostly up to 57.1 µM. The method, boiled down: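 Luminescent readout of luciferin produced by CYP3A4 (20 nM) dealkylation of Luciferin-PPXE, 25 uM (its KM). NADPH-driven reaction ran 60 min at RT after 10 min compound preincubation; data scaled to 57 uM ketoconazole as 100% inhibition.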
Chain of Cytochrome P450 3A4 (Homo sapiens) (P08684 whole entry, looked up): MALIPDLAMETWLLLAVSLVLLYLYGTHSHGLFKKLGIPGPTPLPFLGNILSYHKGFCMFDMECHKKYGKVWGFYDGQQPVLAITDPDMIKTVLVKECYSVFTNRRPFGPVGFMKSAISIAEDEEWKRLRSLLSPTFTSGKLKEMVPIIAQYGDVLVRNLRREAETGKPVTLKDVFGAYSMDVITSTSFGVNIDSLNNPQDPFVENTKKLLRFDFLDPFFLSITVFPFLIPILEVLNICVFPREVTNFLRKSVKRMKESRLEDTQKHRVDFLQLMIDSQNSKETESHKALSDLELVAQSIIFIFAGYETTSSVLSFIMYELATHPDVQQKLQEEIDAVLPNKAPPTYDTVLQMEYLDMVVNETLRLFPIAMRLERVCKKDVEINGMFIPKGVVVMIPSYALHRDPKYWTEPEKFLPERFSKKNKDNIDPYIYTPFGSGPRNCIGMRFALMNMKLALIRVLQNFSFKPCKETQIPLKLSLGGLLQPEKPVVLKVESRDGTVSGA

For assay [10] the target is unchanged. Briefly: qHTS Assay for Activators of Cytochrome P450 3A4 (AID 885). Also: nearly all actives have a fitted effect of over 65% in size. The settings on record: recombinant CYP3A4, Luciferin-PPXE luminescence, 60 min; series mostly up to 57.1 µM. The method, boiled down:
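Using 20nM recombinant human CYP3A4 in potassium phosphate (200mM), substrate Luciferin-PPXE at 25uM, luminescent luciferin detection followed a 60-min RT NADPH reaction; data scaled to 57 uM ketoconazole.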
Background: Quantitative high-throughput screening tests each substance at several concentrations.

Assay [11] deals with Cytochrome P450 2C19 (Homo sapiens) (UniProt P33261). Briefly: qHTS Assay for Inhibitors and Substrates of Cytochrome P450 2C19 (AID 899). Also: potency is read from the fitted curve at half-maximal effect; nearly all actives have a fitted effect of over 60% in size. The settings on record: recombinant CYP2C19, luciferin-H EGE luminescence; series mostly up to 57.1 µM. The method, boiled down: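 Luminescent read-out of luciferin formed from Luciferin-H EGE (10uM, equal to KM). Enzyme 5nM in 50mM KPO4; compound added, 10 min at 37C, then NADPH regenerating system for 60 min at 37C. Full inhibition defined by 57uM ketoconazole.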
Chain of Cytochrome P450 2C19 (Homo sapiens) (P33261 whole entry, looked up): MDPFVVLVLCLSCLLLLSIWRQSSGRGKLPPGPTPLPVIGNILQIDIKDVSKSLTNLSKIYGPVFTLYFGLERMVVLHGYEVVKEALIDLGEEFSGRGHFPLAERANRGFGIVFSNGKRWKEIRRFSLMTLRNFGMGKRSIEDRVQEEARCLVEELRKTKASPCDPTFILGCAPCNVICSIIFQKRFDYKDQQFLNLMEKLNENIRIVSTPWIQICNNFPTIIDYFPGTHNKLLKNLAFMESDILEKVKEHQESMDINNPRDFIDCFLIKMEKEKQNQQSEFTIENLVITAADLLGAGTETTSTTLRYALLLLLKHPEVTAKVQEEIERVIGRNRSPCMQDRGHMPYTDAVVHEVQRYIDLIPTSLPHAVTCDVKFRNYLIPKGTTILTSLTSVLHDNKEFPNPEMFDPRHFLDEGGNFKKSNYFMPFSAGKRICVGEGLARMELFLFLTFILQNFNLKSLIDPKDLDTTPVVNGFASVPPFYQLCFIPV

A short description of assay [12]: qHTS Assay for Lipid Storage Modulators (AID 1519; calls by dose curve). Conditions: Drosophila S3 cells, BODIPY lipid droplet/cell ratio, laser cytometry, cells loaded with oleic acid; for activity change, negative = inhibition: at 57.5 µM (top of the series). The method, boiled down:
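Cells seeded at 5,000 per well were treated with compounds over a concentration series and loaded with oleic acid (400 uM, as added). Lipid droplet fluorescence (488 nm excitation, 500-530 nm channel) was read by laser-scanning cytometry and normalized to 20 uM Triacsin C.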

The target in assay [13] is Dual specificity protein kinase CLK4 (Homo sapiens) (UniProt Q9HAZ1). Nature of the assay: qHTS Assay for Inhibitors of CDC-like Kinase 4 (Kinase-Glo Assay) (AID 1770). Also: nearly all actives have a fitted effect of over 65% in size. Also: potency is read from the fitted curve at half-maximal effect. Conditions: recombinant Clk4, Kinase-Glo ATP depletion luminescence; series mostly up to 66.7 µM. The method, boiled down:
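Clk4 25 nM, RS peptide 100 uM, ATP 1 uM, pH 7.5 Tris, 10 mM MgCl2, 2.5 mM DTT; 4.5 h RT; ATP depletion read by Kinase-Glo luminescence.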

For assay [14] the target is unchanged. Nature of the assay: qHTS Assay for Inhibitors of CDC-like Kinase 4 (ADP-Glo Assay) (AID 1771). Also: nearly all actives have a fitted effect of over 70% in size. Also: potency is read from the fitted curve at half-maximal effect. The settings on record: recombinant CLK4, ADP-Glo luminescence; series mostly up to 80 µM. The method, boiled down: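 25 nM Clk4, 100 uM RS peptide, 1 uM ATP (final); 2 mM MgCl2, 0.5 mM EGTA, 2.5 mM DTT, 0.01% Triton X-100; 1 hr RT. ADP-Glo readout: ATP depletion 45 min, conversion/luciferase 30 min, luminescence.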

For assay [15] the target is unchanged. Briefly: qHTS Assay for Inhibitors of CDC-like Kinase 4 (ADP-FP Assay) (AID 1795). Also: nearly all actives have a fitted effect of over 60% in size. Also: potency is read from the fitted curve at half-maximal effect. The settings on record: Transcreener ADP fluorescence polarization; series mostly up to 50 µM. The method, boiled down: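 Kinase activity was followed as ADP output, converted from fluorescence polarization with a calibration curve. Reactions ran one hour at low ATP (1 uM) with RS peptide substrate.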

A short description of assay [16]: Primary qHTS for small molecule stabilizers of the endoplasmic reticulum resident proteome: Secreted ER Calcium Modulated Protein (SERCaMP) assay (AID 1508630). Also: % is scaled to controls: 0 for no effect and ±100 for the full control effect. The settings on record: SH-SY5Y GLuc-SERCaMP (Gaussia luciferase released on ER calcium loss) secretion, thapsigargin, luminescence; series mostly up to 38.4 µM. The method, boiled down:
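The SH-SY5Y reporter protocol was run at 3 concentrations up to 38.3 uM (primary) or 11 concentrations (follow-up): 16 h compound, 100 nM thapsigargin for 4 h, then extracellular luciferase luminescence.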

Assay [17] concerns the target 3',5'-cyclic-AMP phosphodiesterase 4B (Homo sapiens) (UniProt Q07343). Nature of the assay: qHTS Assay for Inhibitors of PDE-IV (AID 607; active = well fitted activation curve with a large enough effect in the main read-out, with a control signal flat, not every such curve was filed as active; also: % of control where 0% means no effect). Conditions: HEK293 ACTOne CNG channel cells, membrane potential fluorescence; series mostly up to 22.9 µM. The method, boiled down: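 Live HEK293 cells with a modified cyclic nucleotide-gated (CNG) channel report intracellular cAMP via membrane-potential dye fluorescence (ex 535/em 590 nm). Endogenous PDE-IV was targeted. Compounds were tested at up to 22.9 uM final; RO 20-1724 100 uM served as control.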

In assay [18] the target is Ubiquitin carboxyl-terminal hydrolase 1 (Homo sapiens) (UniProt O94782). Briefly: Inhibitors of USP1/UAF1: Pilot qHTS (AID 504865).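 Also: rhodamine fluorescence freed from ubiquitin-rhodamine substrate followed over time; top concentration of the series differs between compounds; % is scaled to controls: 0 for no effect and ±100 for the full control effect; nearly all actives have a fitted effect of over 35% in size.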 Conditions: purified USP1/UAF1, Ub-rhodamine cleavage fluorescence; series mostly up to 54.9 µM. The method, boiled down: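 Enzyme-free wells gave the negative control, while test wells held 1nM USP1/UAF1 preincubated with compound for 15 min at room temperature. Ub-Rho at 150nM final started the reaction, and fluorescence at 480/540 nm was recorded kinetically.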
Chain of Ubiquitin carboxyl-terminal hydrolase 1 (Homo sapiens) (O94782 whole entry, looked up): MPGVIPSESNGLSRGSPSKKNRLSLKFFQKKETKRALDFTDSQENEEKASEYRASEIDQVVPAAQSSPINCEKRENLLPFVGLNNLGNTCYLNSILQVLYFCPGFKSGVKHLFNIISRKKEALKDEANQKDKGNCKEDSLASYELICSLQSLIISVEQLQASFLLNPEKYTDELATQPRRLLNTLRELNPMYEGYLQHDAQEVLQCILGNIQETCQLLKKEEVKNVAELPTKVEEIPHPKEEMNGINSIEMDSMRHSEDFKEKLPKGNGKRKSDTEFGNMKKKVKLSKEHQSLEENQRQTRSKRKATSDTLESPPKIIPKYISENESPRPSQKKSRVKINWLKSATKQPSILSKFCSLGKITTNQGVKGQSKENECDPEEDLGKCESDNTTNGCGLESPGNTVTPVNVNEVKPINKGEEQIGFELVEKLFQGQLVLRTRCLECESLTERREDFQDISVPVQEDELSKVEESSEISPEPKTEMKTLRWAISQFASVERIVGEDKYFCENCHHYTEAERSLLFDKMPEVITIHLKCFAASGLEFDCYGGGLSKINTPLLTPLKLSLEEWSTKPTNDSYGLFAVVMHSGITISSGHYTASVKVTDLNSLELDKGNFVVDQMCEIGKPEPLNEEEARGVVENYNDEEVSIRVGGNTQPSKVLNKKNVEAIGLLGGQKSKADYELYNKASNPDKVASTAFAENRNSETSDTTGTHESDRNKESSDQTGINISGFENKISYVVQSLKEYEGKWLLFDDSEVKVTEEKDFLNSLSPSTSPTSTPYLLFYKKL

The target in assay [19] is Cytochrome P450 2C9 (Homo sapiens) (UniProt P11712). Nature of the assay: qHTS Assay for Inhibitors and Substrates of Cytochrome P450 2C9 (AID 883). Also: % is scaled to controls: 0 for no effect and ±100 for the full control effect; nearly all actives have a fitted effect of over 60% in size. The settings on record: recombinant CYP2C9, luciferin-H luminescence, 60 min; series mostly up to 57.1 µM. The method, boiled down: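 10nM CYP2C9 + 100uM Luciferin-H (=KM), 25mM KPO4; cpd 10 min 37C; NADPH regen, 60 min 37C; stop/detect with P450 Glo-Buffer 20 min; luminescence. Norm. to 57uM sulphaphenazole as full inhibition.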

[20] abbreviates: measured here: cell count channel max response.
The mark [21] stands for this setting: measured here: lipid channel max response.

SMILES strings stand for the structures. Results filed as inconclusive are left out. Active and inactive are the calls of the source. Unless noted, calls follow the shape of the dose curve; as a rule, active = well fitted curve in the direction sought with a large enough effect; inconclusive = small, poorly fitted or top-dose-only effect, or another doubt; inactive = no such curve, though single readings can be large; an effect the other way counts as inactive or inconclusive.

Chain of Cytochrome P450 1A2 (Homo sapiens) (P05177 whole entry, looked up): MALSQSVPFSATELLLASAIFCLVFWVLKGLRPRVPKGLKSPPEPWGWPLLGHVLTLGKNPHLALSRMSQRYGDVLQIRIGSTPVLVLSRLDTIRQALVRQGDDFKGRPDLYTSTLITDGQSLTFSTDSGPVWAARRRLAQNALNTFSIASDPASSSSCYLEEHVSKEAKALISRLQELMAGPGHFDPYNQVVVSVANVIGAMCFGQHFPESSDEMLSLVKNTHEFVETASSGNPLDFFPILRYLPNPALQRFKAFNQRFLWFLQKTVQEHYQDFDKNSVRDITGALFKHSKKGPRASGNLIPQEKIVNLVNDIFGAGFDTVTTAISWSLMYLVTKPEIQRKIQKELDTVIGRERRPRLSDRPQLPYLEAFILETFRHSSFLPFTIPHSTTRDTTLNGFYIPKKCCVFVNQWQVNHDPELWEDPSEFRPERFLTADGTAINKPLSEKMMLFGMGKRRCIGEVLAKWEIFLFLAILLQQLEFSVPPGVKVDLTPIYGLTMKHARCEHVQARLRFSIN
Chain of Dual specificity protein kinase CLK4 (Homo sapiens) (Q9HAZ1 whole entry, looked up): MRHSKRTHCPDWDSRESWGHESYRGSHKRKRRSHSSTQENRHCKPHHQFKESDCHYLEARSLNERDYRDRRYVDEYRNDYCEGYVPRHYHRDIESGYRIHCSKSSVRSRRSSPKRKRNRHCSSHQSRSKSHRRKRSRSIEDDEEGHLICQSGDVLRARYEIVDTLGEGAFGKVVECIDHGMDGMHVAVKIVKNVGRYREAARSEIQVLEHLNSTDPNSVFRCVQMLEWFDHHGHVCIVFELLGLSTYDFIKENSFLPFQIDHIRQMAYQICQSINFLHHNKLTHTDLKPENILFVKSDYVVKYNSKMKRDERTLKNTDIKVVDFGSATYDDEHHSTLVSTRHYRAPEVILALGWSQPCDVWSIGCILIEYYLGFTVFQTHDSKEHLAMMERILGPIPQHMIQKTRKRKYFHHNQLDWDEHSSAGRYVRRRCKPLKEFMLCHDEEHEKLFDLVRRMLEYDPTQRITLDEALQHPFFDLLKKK
Chain of 3',5'-cyclic-AMP phosphodiesterase 4B (Homo sapiens) (Q07343 whole entry, looked up): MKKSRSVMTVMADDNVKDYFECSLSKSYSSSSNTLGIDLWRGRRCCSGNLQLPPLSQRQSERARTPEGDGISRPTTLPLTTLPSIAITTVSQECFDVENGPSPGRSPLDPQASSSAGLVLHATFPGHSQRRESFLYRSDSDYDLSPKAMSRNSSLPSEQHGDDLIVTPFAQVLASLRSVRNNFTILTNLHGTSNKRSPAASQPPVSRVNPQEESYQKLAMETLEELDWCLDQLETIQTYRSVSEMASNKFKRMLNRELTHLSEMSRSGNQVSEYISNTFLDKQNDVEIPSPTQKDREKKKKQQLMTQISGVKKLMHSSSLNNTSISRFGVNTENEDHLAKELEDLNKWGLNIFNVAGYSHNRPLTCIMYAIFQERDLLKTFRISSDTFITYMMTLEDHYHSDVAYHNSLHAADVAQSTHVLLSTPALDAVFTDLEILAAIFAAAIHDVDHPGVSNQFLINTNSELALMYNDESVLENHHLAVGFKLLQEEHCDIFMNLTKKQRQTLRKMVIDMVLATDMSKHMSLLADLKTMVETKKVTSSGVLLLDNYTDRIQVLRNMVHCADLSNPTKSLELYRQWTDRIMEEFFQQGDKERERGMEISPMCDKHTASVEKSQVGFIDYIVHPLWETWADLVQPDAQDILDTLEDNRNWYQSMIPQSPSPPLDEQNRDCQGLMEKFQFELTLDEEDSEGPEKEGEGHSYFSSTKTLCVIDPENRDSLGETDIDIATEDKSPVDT

Regarding `Cc1ccccc1-c1cncnc1NCc1cccs1`, the Potency was > 11.4 µM (inactive) in assay [1]; 3.16 µM (active) in assay [3]; > 46 µM (inactive) in assay [6]; > 46 µM (inactive) in assay [7]; 501 nM (active) in assay [9]; 794 nM (active) in [11]. For the same molecule, the values for the activity change, negative = inhibition in assay [2], in [4] and in assay [12] were 1.41% (inactive), 2.62% (inactive) and 5.75% (inactive), respectively. Also, the activity, negative = inhibition in [5] is 3.53% (inactive). In addition, the call in assay [8] was inactive. In addition, the Potency result in assay [10], in assay [13], in assay [14], in [15] and in assay [16] was “inactive” each time. Also, the max response was 11.6% in [12] (setting [20]) and 15.6% in assay [12] (setting [21]).
Consider `CC(=O)NCCNc1ncnc2ccc(-c3cccc(NS(C)(=O)=O)c3)cc12`, for which the Potency in [1] was > 11.4 µM (inactive); in [3] it was 15.8 µM (active); in [6], > 46 µM (inactive); in assay [7], > 46 µM (inactive); in assay [13] it was 12.6 µM (active); in assay [14] it was 12.6 µM (active). Also, the Potency in [15] is 8.91 µM (active). The activity change, negative = inhibition in assay [2] is 3.51% (inactive); in assay [4] it was 7.81% (inactive); in assay [12], 1.93% (inactive). Further, the activity, negative = inhibition in [5] was 6.44% (inactive). Further, the call in assay [8] was inactive. Moreover, the Potency entry in [17], in [10], in assay [18] and in assay [16] was “inactive” throughout. In addition, the max response in assay [12] (setting [20]) came to 24.3%; in [12] (setting [21]), 24.6%.
For the molecule `CNc1cc(-c2ccccc2CN(C)C)ncn1`, the Potency is > 11.4 µM (inactive) in assay [1], 31.6 µM (active) in assay [3], > 46 µM (inactive) in assay [6] and > 46 µM (inactive) in assay [7]. The activity change, negative = inhibition in assay [2] was 6.89% (inactive); in assay [4], -0.773% (inactive); in assay [12] it was 2.26% (inactive). Also, the activity, negative = inhibition in assay [5] is -3.02% (inactive). Moreover, in assay [8], the call was inactive. Further, the Potency entry in assay [17], in assay [13], in [14], in assay [15] and in [16] was “inactive” in each case. For the same molecule, the results for the max response in assay [12] (setting [20]) and in assay [12] (setting [21]) were 7.6% and 8.03%, respectively.
On to `COc1ccc(-n2c(=O)c(-c3cccs3)nc3cncnc32)cc1`, for which the Potency was > 11.4 µM (inactive) in assay [1], 10 µM (active) in [3], > 9.22 µM (inactive) in assay [6] and > 46 µM (inactive) in assay [7]. Also, the activity change, negative = inhibition was -19.3% (inactive) in assay [2], 0.0711% (inactive) in [4] and -10.8% (inactive) in [12]. Also, the activity, negative = inhibition in assay [5] is -0.243% (inactive). Besides, the molecule was classed as inactive in assay [8]. The max response in assay [12] (setting [20]) amounted to 28.9%; in assay [12] (setting [21]), 11.5%. Also, the Potency entry in [13], in assay [14], in [15] and in assay [16] was “inactive” throughout.
With `CC(=O)NCCNc1ncncc1-c1ccccc1C`, the Potency in assay [1] was > 11.4 µM (inactive); in assay [3], 25.1 µM (active); in [6], > 46 µM (inactive); in [7] it was > 46 µM (inactive); in [9], 2510 nM (active). For the same molecule, the activity change, negative = inhibition in [2] was 10.6% (inactive); in assay [4] it was 5.27% (inactive); in assay [19], 19.5% [at 2.29 µM] (inactive); in [12], 6.81% (inactive). Moreover, the activity, negative = inhibition in [5] was 8.22% (inactive). The result in assay [8] was inactive. In addition, the Potency entry in [10], in assay [13], in assay [14], in assay [15], in assay [18] and in assay [16] was “inactive” in each case. In addition, the max response turned out to be 17.2% in assay [12] (setting [20]) and 23% in [12] (setting [21]).

The values above are taken from PubChem BioAssay (NCATS).
